Reference: PubChem BioAssay AID1159580 (chemical genetic matrix, 2015)
Out of some 5,500 compounds screened, about 2,000 (36%) were called active. Not shown: some 18% with an inconclusive outcome. No stated cut-off is given here; in the data, active means normalized growth mostly below about 0.91 (no sharp cut-off); inconclusive means no clear call, values can overlap the other calls; inactive means mostly above about 0.92. This is one part of the list.

Assay: chemical genetic growth profiling, strain panel (AID 1159580);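 further: tested at 20 µM; growth read once vehicle control cultures reached saturation at 30 °C; 1 = growth at the plate median or of vehicle wells; lower values mean less growth of the strain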
Conditions: growth OD

Measured: normalized growth

CC1O[C@@H](Oc2c(-c3ccc(O)c(O)c3)oc3cc(O)cc(O)c3c2=O)[C@H](O)[C@H](O)[C@H]1O (some centres not stated)
inactive: S. cerevisiae deletion strains, locus YJR075W, strain HOC1, hits give low values 0.996 | S. cerevisiae deletion strains, locus YKL009W, strain mrt4, hits give low values 1.11 | S. cerevisiae deletion strains, locus YKL068W, hits give low values 0.972 | S. cerevisiae deletion strains, locus YKL085W, strain MDH1 (second series), hits give low values 1.03 | S. cerevisiae deletion strains, locus YKL085W, strain MDH1, hits give low values 1.03 | S. cerevisiae deletion strains, locus YKL160W, strain elf1, hits give low values 0.994 | S. cerevisiae deletion strains, locus YKL190W, strain CNB1, hits give low values 0.998 | S. cerevisiae deletion strains, locus YKR001C, strain vps1, hits give low values 0.989 | S. cerevisiae deletion strains, locus YKR026C, strain gcn3, hits give low values 0.983 | S. cerevisiae deletion strains, locus YKR091W, strain srl3, hits give low values 0.993 | S. cerevisiae deletion strains, locus YLL001W, strain dnm1, hits give low values 0.986 | S. cerevisiae deletion strains, locus YLL026W, hits give low values 0.996 | S. cerevisiae deletion strains, locus YLL041C, strain sdh2, hits give low values 0.997 | S. cerevisiae deletion strains, locus YLR027C, strain aat2, hits give low values 0.98 | S. cerevisiae deletion strains, locus YLR039C, strain RIC1, hits give low values 0.974 | S. cerevisiae deletion strains, locus YLR058C, strain SHM2, hits give low values 0.999 | S. cerevisiae deletion strains, locus YLR102C, strain apc9, hits give low values 0.984 | S. cerevisiae deletion strains, locus YLR113W, strain HOG1, hits give low values 0.958 | S. cerevisiae deletion strains, locus YLR221C, strain rsa3, hits give low values 0.989 | S. cerevisiae deletion strains, locus YLR258W, strain gsy2, hits give low values 1 | S. cerevisiae deletion strains, locus YLR262C, strain YPT6 (second series), hits give low values 1.01 | S. cerevisiae deletion strains, locus YLR262C, strain YPT6, hits give low values 0.992 | S. cerevisiae deletion strains, locus YLR268W, strain sec22, hits give low values 0.948 | S. cerevisiae deletion strains, locus YLR320W, strain mms22, hits give low values 0.991 | S. cerevisiae deletion strains, locus YLR330W, strain CHS5, hits give low values 0.99 | S. cerevisiae deletion strains, locus YLR342W, strain FKS1 (second series), hits give low values 1.04 | S. cerevisiae deletion strains, locus YLR342W, strain FKS1, hits give low values 0.984 | S. cerevisiae deletion strains, locus YLR357W, strain rsc2, hits give low values 0.969 | S. cerevisiae deletion strains, locus YLR370C, strain arc18, hits give low values 0.989 | S. cerevisiae deletion strains, locus YLR371W, strain rom2, hits give low values 0.992 | S. cerevisiae deletion strains, locus YLR384C, strain iki3, hits give low values 0.994 | S. cerevisiae deletion strains, locus YLR418C, strain cdc73, hits give low values 0.993 | S. cerevisiae deletion strains, locus YML016C, strain PPZ1, hits give low values 1 | S. cerevisiae deletion strains, locus YML032C, strain rad52, hits give low values 0.99 | S. cerevisiae deletion strains, locus YML120C, strain ndi1, hits give low values 1 | S. cerevisiae deletion strains, locus YML124C, strain tub3, hits give low values 0.985 | S. cerevisiae deletion strains, locus YMR058W, strain fet3, hits give low values 0.99 | S. cerevisiae deletion strains, locus YMR078C, strain ctf18, hits give low values 0.988 | S. cerevisiae deletion strains, locus YMR125W, strain sto1, hits give low values 0.981 | S. cerevisiae deletion strains, locus YMR129W, hits give low values 0.982 | S. cerevisiae deletion strains, locus YMR205C, strain PFK2, hits give low values 0.986 | S. cerevisiae deletion strains, locus YMR223W, strain ubp8, hits give low values 1.03 | S. cerevisiae deletion strains, locus YMR231W, strain pep5, hits give low values 0.974 | S. cerevisiae deletion strains, locus YMR263W, strain SAP30, hits give low values 0.992 | S. cerevisiae deletion strains, locus YMR307W, strain GAS1, hits give low values 1.1 | S. cerevisiae deletion strains, locus YNL067W, strain RPL9B, hits give low values 0.975 | S. cerevisiae deletion strains, locus YNL071W, strain lat1, hits give low values 0.992 | S. cerevisiae deletion strains, locus YNL128W, strain TEP1, hits give low values 0.986 | S. cerevisiae deletion strains, locus YNL153C, strain GIM3, hits give low values 0.991 | S. cerevisiae deletion strains, locus YNL183C, strain NPR1, hits give low values 0.919 | S. cerevisiae deletion strains, locus YNL209W, strain ssb2, hits give low values 0.984 | S. cerevisiae deletion strains, locus YNL233W, strain BNI4, hits give low values 0.985 | S. cerevisiae deletion strains, locus YNL248C, strain rpa49, hits give low values 0.989 | S. cerevisiae deletion strains, locus YNL250W, strain rad50, hits give low values 0.983 | S. cerevisiae deletion strains, locus YNL271C, strain bni1, hits give low values 0.984 | S. cerevisiae deletion strains, locus YNL298W, strain CLA4, hits give low values 0.991 | S. cerevisiae deletion strains, locus YNL307C, strain MCK1, hits give low values 0.997 | S. cerevisiae deletion strains, locus YNL322C, strain KRE1 (second series), hits give low values 0.988 | S. cerevisiae deletion strains, locus YNL322C, strain KRE1, hits give low values 0.984 | S. cerevisiae deletion strains, locus YNR049C, strain mso1, hits give low values 0.986 | S. cerevisiae deletion strains, locus YNR052C, strain pop2, hits give low values 0.98 | S. cerevisiae deletion strains, locus YOL006C, strain TOP1, hits give low values 0.955 | S. cerevisiae deletion strains, locus YOL012C, strain htz1 0.762 | S. cerevisiae deletion strains, locus YOL147C, strain pex11, hits give low values 0.997 | S. cerevisiae deletion strains, locus YOR001W, strain rrp6, hits give low values 0.992 | S. cerevisiae deletion strains, locus YOR061W, strain CKA2, hits give low values 1 | S. cerevisiae deletion strains, locus YOR069W, strain VPS5, hits give low values 1 | S. cerevisiae deletion strains, locus YOR070C, strain gyp1, hits give low values 0.986 | S. cerevisiae deletion strains, locus YOR080W, strain dia2, hits give low values 0.988 | S. cerevisiae deletion strains, locus YOR083W, strain WHI5, hits give low values 0.995 | S. cerevisiae deletion strains, locus YOR106W, strain vam3, hits give low values 1.02 | S. cerevisiae deletion strains, locus YOR136W, strain idh2, hits give low values 0.986 | S. cerevisiae deletion strains, locus YOR144C, strain elg1, hits give low values 0.982 | S. cerevisiae deletion strains, locus YOR184W, strain ser1, hits give low values 1.01 | S. cerevisiae deletion strains, locus YOR231W, strain MKK1, hits give low values 0.942 | S. cerevisiae deletion strains, locus YOR265W, strain rbl2, hits give low values 0.992 | S. cerevisiae deletion strains, locus YOR270C, strain vph1, hits give low values 1.03 | S. cerevisiae deletion strains, locus YOR290C, strain snf2, hits give low values 0.995 | S. cerevisiae deletion strains, locus YOR316C, strain cot1, hits give low values 0.983 | S. cerevisiae deletion strains, locus YPL051W, strain arl3, hits give low values 0.983 | S. cerevisiae deletion strains, locus YPL055C, strain LGE1, hits give low values 0.974 | S. cerevisiae deletion strains, locus YPL078C, strain atp4, hits give low values 0.997 | S. cerevisiae deletion strains, locus YPL106C, strain sse1, hits give low values 0.971 | S. cerevisiae deletion strains, locus YPL240C, strain hsp82, hits give low values 1 | S. cerevisiae deletion strains, locus YPL241C, strain CIN2, hits give low values 1 | S. cerevisiae deletion strains, locus YPL256C, strain CLN2, hits give low values 0.927 | S. cerevisiae deletion strains, locus YPR119W, strain clb2, hits give low values 0.996 | S. cerevisiae deletion strains, locus YPR141C, strain kar3, hits give low values 0.975 | S. cerevisiae deletion strains, locus YPR163C, strain tif3, hits give low values 0.986 | S. cerevisiae deletion strains, locus YPR167C, strain met16, hits give low values 0.982 | S. cerevisiae deletion strains, strain wtn01, hits give low values 0.982 | S. cerevisiae strains, strain wild type, hits give low values 0.997
